Whole data set: some 110,000 compounds, median “z-score” near -0.1, cut for the highest 2% near 2. The full list was thinned out, with the highest values kept by preference. Active and inactive are the calls of the source.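 Rule for the calls: active = z-score in the third read window above 3 or below -3; inactive = the rest.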

In this assay the target is Metabotropic glutamate receptor 8 (Rattus norvegicus) (UniProt P70579). In words: rat mGluR8 modulators via GIRK flux, primary screen, cell-based, thallium flux, HTS (AID 488969). The note with it: HEK293 rat mGluR8, GIRK (G protein-gated inwardly rectifying potassium channel) thallium flux, FluoZin2; at 10 µM; stronger effect = higher value; submaximal glutamate (EC20) added with thallium.
Metabotropic glutamate receptor 8 (Rattus norvegicus), sequence (P70579 whole entry, looked up): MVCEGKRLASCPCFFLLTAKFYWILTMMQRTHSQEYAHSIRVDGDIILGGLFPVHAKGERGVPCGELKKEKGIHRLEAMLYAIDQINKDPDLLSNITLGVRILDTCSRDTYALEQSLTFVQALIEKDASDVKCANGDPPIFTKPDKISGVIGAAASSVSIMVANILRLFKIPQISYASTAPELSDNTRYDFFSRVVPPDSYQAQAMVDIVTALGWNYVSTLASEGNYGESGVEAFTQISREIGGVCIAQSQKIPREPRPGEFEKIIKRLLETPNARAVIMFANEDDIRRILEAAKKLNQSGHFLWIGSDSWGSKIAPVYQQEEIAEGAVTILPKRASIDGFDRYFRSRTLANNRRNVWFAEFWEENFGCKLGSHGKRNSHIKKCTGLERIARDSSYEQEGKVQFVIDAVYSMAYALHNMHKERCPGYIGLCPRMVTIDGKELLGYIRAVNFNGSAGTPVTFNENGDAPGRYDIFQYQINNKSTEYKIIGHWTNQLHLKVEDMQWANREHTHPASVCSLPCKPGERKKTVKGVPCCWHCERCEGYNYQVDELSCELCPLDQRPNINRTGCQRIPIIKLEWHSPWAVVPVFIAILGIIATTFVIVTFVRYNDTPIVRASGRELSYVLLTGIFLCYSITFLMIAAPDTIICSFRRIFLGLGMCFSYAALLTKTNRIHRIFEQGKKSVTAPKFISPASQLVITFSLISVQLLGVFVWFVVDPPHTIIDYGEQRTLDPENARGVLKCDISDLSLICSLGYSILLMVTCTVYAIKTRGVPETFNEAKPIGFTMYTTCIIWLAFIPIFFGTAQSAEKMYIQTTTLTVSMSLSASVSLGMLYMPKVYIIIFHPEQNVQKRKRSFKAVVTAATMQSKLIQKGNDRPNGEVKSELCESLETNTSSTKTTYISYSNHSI
In turn, `CCc1ccc2[nH]c(=O)c(C(c3nnnn3Cc3ccco3)N3CCC(C)CC3)cc2c1` (stereo not drawn) showed a z-score of -0.27. In the case of `COc1cc(CNc2ccc(N3CCCC3)cc2)ccc1OCc1ccccc1`, the z-score was 3.82 (active). As for `COc1ccc(CCC(=O)NCc2cnn(C)c2)cc1`, the figure is 3.37 (active); as for `COc1ccc(Cn2c(C)c(C)c(C#N)c2NC(=O)Nc2cccc(Cl)c2)cc1`, -0.0483. The molecule `COc1ccc(-c2nnc(NC(=O)C(C)C)o2)cc1` displayed a z-score of 2.14. In the case of `Cn1nnnc1SCC(=O)Nc1ccccc1C(=O)NCc1ccccc1`, the z-score was 0.00964. For `CCCN(Cc1ccc(N(CC)CC)cc1)CC1CC1` the value was 2.1. As for `CC(=O)Nc1nonc1-c1nc2ccccc2n1N(C(C)=O)C(C)=O`, the figure is -2.35; as for `O/N=C/c1cc(Br)ccc1OCc1ccc(F)cc1`, -0.142. For `Cc1ccnc(NC(=O)c2cccs2)c1` the value was -0.306; for `O=C(Nc1cc(C(=O)N2CCCC2)ccc1N1CCCC1)c1ccccc1`, -1.7; for `O=C(Nc1ncc2c(n1)-c1ccccc1CC2)c1ccccc1`, -0.277. For `CCCCCn1ccc(=N)cc1`, the z-score amounted to 1.99.

In turn, `COC(=O)c1ccccc1NC(=S)NC(=O)c1cccc2ccccc12` yielded a z-score of 0.972. In turn, `C=C(C)C(C)(C#CCN1CCCC1)OC(C)=O` (stereo not drawn) displayed a z-score of -0.061. For `Cc1ccc(-n2nc(-c3cccnc3)cc2C(=O)N2CCOCC2)c(C)c1`, the z-score was 0.372. Take `CCC(CC)c1nnc(NC(=O)c2cc(-c3ccccc3)nc3ccccc23)s1`: the z-score was found to be -0.847.

On to `CNC(=S)N/N=C/c1ccc2c(c1)OCCO2`, for which the z-score was 0.205. As to `CCOC(=O)N1CCN(C(=O)NC23CC4CC(CC(C4)C2)C3)CC1`, the z-score is -0.174. As for `CC1CCN(c2nc3ccccc3nc2N2CCC(C)CC2)CC1`, the z-score amounted to -0.169. `Cc1cc(NC(=O)c2ccc(F)cc2F)n(-c2nc3ccccc3[nH]2)n1` returned a z-score of 0.0238. With `OC1(c2cccc(F)c2)CCN(Cc2ccncc2)CC1`, the z-score was found to be -0.584. As for `O=C(NC1(C(F)(F)F)NC(=O)N(Cc2cccnc2)C1=O)c1ccc(F)cc1` (stereo not drawn), the figure is 0.269; as for `COc1ccc(/C=C2\CCCC(C(=O)C(F)(F)F)=C2O)cc1`, 2.59; as for `Cc1ccc(S(=O)(=O)N2CCOCC2)cc1NC(=O)CSc1nnc2cc(C)c3ccccc3n12`, -1.43.

Molecule `COc1ccc(C(=S)N2CCCCCC2)cc1` returned a z-score of -0.075. For `CC(C)CCn1c(C(C)O)nc2ccccc21` (stereo not drawn) the value was -0.257; for `CC(C)CC(=O)Nc1ccc(C(=O)NNC(=O)C(c2ccccc2)c2ccccc2)cc1`, -0.258; for `CCn1c(SCc2ccc(Cl)cc2)nnc1-c1ccccc1`, 3.4 (active).

Molecule `Cc1cc(C)nc(N2CCCC(C(=O)NCCc3cccc(F)c3)C2)n1` (stereo not drawn) returned a z-score of -0.0417. In the case of `C/C(=N/NC(=O)c1ccc2c(c1)OCO2)c1cccc(NC(=O)C(C)(C)C)c1`, the z-score was -0.191. Regarding `COc1cc(C2NC(=O)NC(O)(C(F)(F)F)C2C(=O)c2cccs2)ccc1O` (stereo not drawn), the z-score is -0.852.

The molecule `O=C(CCN1C(=O)c2ccccc2S1(=O)=O)N1CCN(c2ccccc2)CC1` came in with a z-score of -0.363.

In the case of `CC(C)Oc1ccc(/C(O)=C2/C(=O)C(=O)N(CCCn3ccnc3)C2c2cccnc2)cc1` (stereo not drawn), the z-score was -0.0218. Regarding `CC(C)(C)C(=O)/C=c1\[nH]c(=O)/c(=C\c2ccc(F)cc2)s1`, the z-score was 5.06 (active). As for `OCCCc1nc2n(n1)C(c1cccs1)C=C(c1ccc(Br)cc1)N2` (stereo not drawn), the figure is 5.08 (active); as for `Cc1c(C(=S)Nc2ccccc2)cnn1-c1ccccc1`, -0.398; as for `O=C(CSc1nc(-c2ccc(F)cc2)cs1)N1CCc2ccccc21`, -0.119. For `C/C(=N\NC(N)=S)c1ccc(Cl)s1`, the z-score was 2.19.

In turn, `Cc1cccc(N2CCN(C(=O)COc3ccc4c(c3)CCC4)CC2)c1C` showed a z-score of -0.161. As for `Cc1ccc(N2C(=O)c3ccccc3C2Nc2ccccc2)nc1` (stereo not drawn), the figure is -0.424; as for `COc1ccc(NC(=S)NCCc2ccc(Cl)cc2)c(OC)c1`, 0.319; as for `O=C1CC(c2ccccc2)CN1S(=O)(=O)c1ccccc1` (stereo not drawn), 0.00794.

`CCOC12CC(C)(C)CC(C)(CC3=C1C(=O)CC(C)(C)C3)C2` (stereo not drawn) had a z-score of 2.32.

Regarding `Cc1cccc(C)c1OCC(=O)Nc1oc(-c2ccccc2)c(-c2ccccc2)c1C#N`, the z-score was found to be -0.376. `CC1(C)CC(=O)C(N=Nc2ccc(Cl)cc2)=C(O)C1`: the z-score came to -0.154. For the molecule `Cn1c(=O)cc(OCCCC(=O)Nc2ccccn2)c2ccccc21`, the z-score was -0.243. Turning to `CC(=O)c1ccc(NC(=O)CSc2ccc(-c3ccc4c(c3)OCO4)nn2)cc1`, the z-score worked out at -0.125. As for `CCN1CCN(CCCCSc2ccccc2)CC1`, the figure is -0.152; as for `CCOC(=O)C1=NN(C(=O)c2ccccc2)C(O)(c2ccc(C)cc2)C1` (stereo not drawn), 10.5 (active); as for `COc1ccccc1Nc1nc2nonc2nc1N1CCCCC1C` (stereo not drawn), -0.202.

Molecule `O=S(=O)(NCCOc1cccc2cccnc12)c1ccc(F)cc1` yielded a z-score of -0.153. The molecule `CCOC(=O)Cc1csc(NC(=O)c2ccc(NC(C)=O)cc2)n1` had a z-score of 0.627. As for `O=C(NNc1c2ccccc2nc2ccccc12)c1cccc(O)c1`, the figure is -0.199; as for `Cc1cc(OCc2nc(-c3cccs3)no2)cc(C)c1Cl`, 0.00195. For `O=C(NC(=S)N1CCOCC1)C12CCC3CC(CC(C3)C1)C2` the value was 0.411. The molecule `c1ccc(-n2c(SCc3nc(-c4cccs4)no3)nnc2-c2ccco2)cc1` came in with a z-score of -1.55. The molecule `CCOc1ccc(N2C(=O)CC(N3CCc4ccccc43)C2=O)cc1` (stereo not drawn) yielded a z-score of 1.67.

`CCN=c1scc(-c2ccco2)n1/N=C/c1ccc(OC)c(O)c1` registered a z-score of 0.709. `CCC(=O)N1CCc2cc(S(=O)(=O)NCCCOC)ccc21` showed a z-score of -0.216. The molecule `COC(=O)c1c(NC(=S)Nc2ccccc2Cl)sc(C)c1C` showed a z-score of 0.827. In turn, `Cc1ccc(-c2nc3ccccc3o2)cc1NC(=S)NC(=O)c1cc2ccccc2o1` registered a z-score of 2.35. For `Nn1c(Cc2cccc3ccccc23)nnc1SCCOc1ccc(Br)cc1` the value was -0.185; for `NC(=O)c1c(NC(=O)CSc2nc3c(c(C(F)(F)F)n2)CCc2ccccc2-3)sc2c1CCCC2`, -0.123. The molecule `Cn1c(=O)c2c(nc(CN3CCc4ccccc4C3)n2Cc2ccccc2)n(C)c1=O` displayed a z-score of -0.932.

Take `COc1cccc(CNS(=O)(=O)c2cc(Br)cc3c2N(C(C)=O)C(C)C3)c1` (stereo not drawn): the z-score was determined as 0.241.

`COc1cccc(/C=N/n2cnc3ccccc32)c1OC` gave a z-score of -0.147. Molecule `CCCCOC(=O)c1ccc(NC(=O)c2cnc3n(c2=O)CCS3)cc1` came in with a z-score of 0.203.

For `O=C1CCCN1CN(C(=O)c1ccc2c(c1)OCO2)c1cccc(Cl)c1`, the z-score was -0.21. As for `COC(=O)c1cc2ccc(OC)c(OC)c2c(=O)s1`, the figure is 0.0942.

`O=C(CN1CCOCCOCCOCC1)Nc1ccccc1`: the z-score was 0.274. Molecule `O=C(Nc1cc(Cl)cc(Cl)c1)C1CCC(=O)N1Cc1ccccc1Cl` (stereo not drawn) gave a z-score of -0.359. Molecule `COc1ccc(CCn2nnnc2C(c2ccc(C)cc2)N2CCN(C)CC2)cc1OC` (stereo not drawn) registered a z-score of 0.0408.
